# Test results taken from publication PMC5700166.
# Where a chain is given by its changes, count along the chain named.
# Columns and labels:
# Test in all cases: protein-binding microarray (PBM); PBM: ~300 nM protein, 6 mM HEPES pH 7.8, 80 mM KCl, 0.5 mM EDTA, 0.5 mM EGTA, 6% glycerol, 35 ng/ul poly-dIdC, 1% milk, 1 h, room temperature; Ap Aiptasia and Nv Nematostella (sea anemones) / Co Capsaspora / Aq Amphimedon (sponge) / Dm Drosophila / Hu human; RHD is the Rel homology domain; high values mean tight binding
# Details in all cases: dsDNA, one strand shown
# GST-Ap-NF-kB RHD = biological target: T1, GST-Ap-NF-kB RHD (Exaiptasia pallida (Aiptasia), UniProt A0A913YAJ5 2-422)
# T1 sequence: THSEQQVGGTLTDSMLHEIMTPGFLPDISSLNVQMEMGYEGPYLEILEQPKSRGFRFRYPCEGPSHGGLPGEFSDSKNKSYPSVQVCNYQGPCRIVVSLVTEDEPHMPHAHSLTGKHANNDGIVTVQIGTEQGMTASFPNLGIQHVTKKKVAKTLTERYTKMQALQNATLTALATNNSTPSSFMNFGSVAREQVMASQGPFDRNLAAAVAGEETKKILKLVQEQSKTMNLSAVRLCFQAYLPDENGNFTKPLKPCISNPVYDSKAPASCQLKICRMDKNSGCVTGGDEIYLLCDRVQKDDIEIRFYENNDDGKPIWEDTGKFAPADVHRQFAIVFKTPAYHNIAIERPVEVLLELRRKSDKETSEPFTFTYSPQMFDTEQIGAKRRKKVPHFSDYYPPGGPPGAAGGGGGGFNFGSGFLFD
# [1] = biological target: T2, GST-Nv-NF-kB (Cys allele) (Nematostella vectensis, UniProt E5G601 2-411)
# T2 sequence: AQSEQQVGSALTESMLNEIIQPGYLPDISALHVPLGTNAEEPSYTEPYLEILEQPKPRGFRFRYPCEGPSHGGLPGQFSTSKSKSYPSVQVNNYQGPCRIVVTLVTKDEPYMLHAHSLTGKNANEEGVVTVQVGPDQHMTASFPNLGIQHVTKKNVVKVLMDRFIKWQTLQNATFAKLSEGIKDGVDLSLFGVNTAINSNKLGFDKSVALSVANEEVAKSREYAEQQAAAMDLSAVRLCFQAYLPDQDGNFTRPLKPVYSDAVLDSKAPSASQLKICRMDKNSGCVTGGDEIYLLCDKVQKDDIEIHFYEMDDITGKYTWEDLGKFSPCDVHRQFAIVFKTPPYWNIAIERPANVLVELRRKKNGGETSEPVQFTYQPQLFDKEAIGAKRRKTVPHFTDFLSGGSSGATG
# [2] = biological target: T3, GST-Nv-NF-kB (Ser allele) (Nematostella vectensis, UniProt A7UNT2 2-411)
# T3 sequence: T2 sequence with Q21R, C66S, S207N, E215Q, V217A, E225K, A268E, D399E
# GST-Dm-Relish = biological target: T4, GST-Dm-Relish (Drosophila melanogaster, UniProt Q94527 99-473)
# T4 sequence: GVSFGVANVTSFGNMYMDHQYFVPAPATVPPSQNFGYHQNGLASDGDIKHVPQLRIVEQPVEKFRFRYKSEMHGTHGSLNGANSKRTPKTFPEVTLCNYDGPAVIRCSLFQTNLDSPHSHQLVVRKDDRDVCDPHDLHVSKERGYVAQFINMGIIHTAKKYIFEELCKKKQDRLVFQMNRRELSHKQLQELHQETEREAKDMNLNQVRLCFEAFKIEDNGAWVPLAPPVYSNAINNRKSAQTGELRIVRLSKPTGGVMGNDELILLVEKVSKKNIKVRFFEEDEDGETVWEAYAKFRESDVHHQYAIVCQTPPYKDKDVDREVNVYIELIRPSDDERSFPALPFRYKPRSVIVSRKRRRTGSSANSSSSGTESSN
# GST-Aq-NF-kB = biological target: T5, GST-Aq-NF-kB (Amphimedon queenslandica, UniProt A9Y5G7 2-389)
# T5 sequence: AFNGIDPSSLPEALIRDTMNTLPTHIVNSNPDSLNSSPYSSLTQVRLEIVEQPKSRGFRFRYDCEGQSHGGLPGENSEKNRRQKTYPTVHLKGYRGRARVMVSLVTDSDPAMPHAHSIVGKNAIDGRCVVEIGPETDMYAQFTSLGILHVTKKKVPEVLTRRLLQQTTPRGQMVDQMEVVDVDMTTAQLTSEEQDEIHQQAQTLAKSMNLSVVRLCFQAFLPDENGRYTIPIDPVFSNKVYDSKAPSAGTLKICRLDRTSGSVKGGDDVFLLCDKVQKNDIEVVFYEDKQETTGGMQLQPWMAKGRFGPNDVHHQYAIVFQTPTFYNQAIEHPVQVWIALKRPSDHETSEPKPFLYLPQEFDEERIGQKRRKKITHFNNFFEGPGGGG
# GST-Hu-p50 = GST-Hu-p50 (Homo sapiens, UniProt P19838 7-356)
# GST-Co-NF-kB = biological target: T6, GST-Co-NF-kB (Capsaspora owczarzaki, UniProt F1ARL5 200-546)
# T6 sequence: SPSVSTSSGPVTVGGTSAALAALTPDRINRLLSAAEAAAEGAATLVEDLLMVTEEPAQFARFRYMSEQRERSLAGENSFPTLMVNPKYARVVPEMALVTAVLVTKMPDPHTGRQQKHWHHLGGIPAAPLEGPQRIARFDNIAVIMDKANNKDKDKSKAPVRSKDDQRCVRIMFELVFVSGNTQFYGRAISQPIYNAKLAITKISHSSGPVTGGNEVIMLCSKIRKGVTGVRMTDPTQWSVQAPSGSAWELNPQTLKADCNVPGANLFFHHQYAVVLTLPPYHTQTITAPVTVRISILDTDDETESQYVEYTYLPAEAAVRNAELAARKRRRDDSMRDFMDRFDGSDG
# Chain of GST-Hu-p50 (P19838 7-356): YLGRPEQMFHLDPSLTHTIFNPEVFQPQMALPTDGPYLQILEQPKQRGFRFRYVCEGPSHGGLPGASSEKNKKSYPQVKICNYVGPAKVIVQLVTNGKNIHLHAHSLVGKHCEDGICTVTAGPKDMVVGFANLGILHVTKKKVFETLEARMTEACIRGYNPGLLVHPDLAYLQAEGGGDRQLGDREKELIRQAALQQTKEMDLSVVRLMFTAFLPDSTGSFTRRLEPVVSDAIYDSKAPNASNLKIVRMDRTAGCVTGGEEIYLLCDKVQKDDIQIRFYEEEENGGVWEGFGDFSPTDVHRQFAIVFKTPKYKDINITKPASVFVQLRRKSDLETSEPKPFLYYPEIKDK
Sequence,binding signal (GST-Ap-NF-kB RHD) [z-score],binding signal [1] [z-score],binding signal [2] [z-score],binding signal (GST-Dm-Relish) [z-score],binding signal (GST-Aq-NF-kB) [z-score],binding signal (GST-Hu-p50) [z-score],binding signal (GST-Co-NF-kB) [z-score]
CCGATTAACATCACGGTTATTCCTGATGTTAATCGGGTCTTGATTCGCTTGACGCTGCTG,1.09,1.52,2.15,3.64,2.03,3.59,–
CCGATTAACATCAGGGTTTCACCTGATGTTAATCGGGTCTTGATTCGCTTGACGCTGCTG,1.51,1.95,1.23,5.71,3.71,2.5,–
CCGATTAACATCAGGGATTTCACTGATGTTAATCGGGTCTTGATTCGCTTGACGCTGCTG,2.71,2.33,1.49,6.3,4.19,2.38,–
CCGATTAACATCAAAAAGCCCCTTGATGTTAATCGGGTCTTGATTCGCTTGACGCTGCTG,7.33,9.57,7.49,8.7,7.9,6.72,–
CCGATTAACATCAGGGAGGCCCCTGATGTTAATCGGGTCTTGATTCGCTTGACGCTGCTG,5.52,3.79,1.37,6.28,7.2,3.63,–
CCGATTAACATCAGGGACTTCCATGATGTTAATCGGGTCTTGATTCGCTTGACGCTGCTG,5.02,5.5,5.01,6.69,5.53,4.56,–
CCGATTAACATCAAGGAAGTCCCTGATGTTAATCGGGTCTTGATTCGCTTGACGCTGCTG,5.76,5.94,5.82,7.11,5.83,4.82,–
CCGATTAACATCAGGGGGAACACTGATGTTAATCGGGTCTTGATTCGCTTGACGCTGCTG,6.57,5.66,–,6.58,5.54,5.28,8.64
CCGATTAACATCACGCAAATCCCTGATGTTAATCGGGTCTTGATTCGCTTGACGCTGCTG,2.1,1.61,1.22,1.24,2,1.33,–
CCGATTAACATCAGAAAGTCCCATGATGTTAATCGGGTCTTGATTCGCTTGACGCTGCTG,5.73,7.09,6.43,6.06,5.57,4.63,–
CCGATTAACATCAGGAGAGTCCCTGATGTTAATCGGGTCTTGATTCGCTTGACGCTGCTG,4.86,5.29,3.96,3.65,7.1,3.89,–
CCGATTAACATCAGGGAGGTACCTGATGTTAATCGGGTCTTGATTCGCTTGACGCTGCTG,3.34,2.59,2.93,5.13,3.92,2.03,–
CCGATTAACATCAGGAAAGTCCCTGATGTTAATCGGGTCTTGATTCGCTTGACGCTGCTG,7.69,10.6,8.2,8.43,9.81,7.09,–
CCGATTAACATCAGGAAAGCACCTGATGTTAATCGGGTCTTGATTCGCTTGACGCTGCTG,2.85,4.19,2.69,6.13,5.89,4.74,–
CCGATTAACATCAAGGGGTTTCCTGATGTTAATCGGGTCTTGATTCGCTTGACGCTGCTG,6.93,5.76,4.08,7.98,6.62,5.36,–
CCGATTAACATCAAACCCCCCCTTGATGTTAATCGGGTCTTGATTCGCTTGACGCTGCTG,6.49,4.97,–,7.14,5.59,5.38,4.6
CCGATTAACATCAGGGATTTACATGATGTTAATCGGGTCTTGATTCGCTTGACGCTGCTG,2.19,2.3,1.4,9.71,3.34,1.92,–
CCGATTAACATCAGGGGGGAGAATGATGTTAATCGGGTCTTGATTCGCTTGACGCTGCTG,6,4.08,–,3.85,4.82,6.41,7.95
CCGATTAACATCAGGAAATCACCTGATGTTAATCGGGTCTTGATTCGCTTGACGCTGCTG,2.81,3.51,3.89,7.51,4.87,5.42,–
CCGATTAACATCAGGAGTGCCCCTGATGTTAATCGGGTCTTGATTCGCTTGACGCTGCTG,2.63,2.03,–,2.25,5,2.25,1.41
CCGATTAACATCACAACGACCCCTGATGTTAATCGGGTCTTGATTCGCTTGACGCTGCTG,2.27,1.3,–,1.08,2.48,1.12,1.28
CCGATTAACATCAAAATGCCCCCTGATGTTAATCGGGTCTTGATTCGCTTGACGCTGCTG,5.68,5.66,–,5.29,6.11,5.37,4.18
CCGATTAACATCAGAAACTCCCATGATGTTAATCGGGTCTTGATTCGCTTGACGCTGCTG,3.34,3.45,2.93,3.38,3.7,2.9,–
CCGATTAACATCAGGCCATTCCCTGATGTTAATCGGGTCTTGATTCGCTTGACGCTGCTG,1.39,2.63,1.77,2.6,4.37,1.79,–
CCGATTAACATCAGGGAAGGCCCTGATGTTAATCGGGTCTTGATTCGCTTGACGCTGCTG,4.52,4.31,1.93,8.94,6.45,2.96,–
CCGATTAACATCAGGGGCTTCACTGATGTTAATCGGGTCTTGATTCGCTTGACGCTGCTG,3.16,3.35,2.69,7.68,4.89,4.01,–
